Bioassay records: PubChem, National Center for Advancing Translational Sciences (NCATS)
The list is not random: actives were taken first. Their share in the collection is about 2.8%.
PI5P4Ka inh – inhibitors of human PI5P4K alpha | PI5P4Kalpha enzyme, ADP-Glo luminescence, 60 min; stronger effect = lower value | max response, % | 330,000 tested, 1.2% active | AID 652105; active = max response of -50% or lower; inconclusive = between -30% and -50%; inactive = -30% or higher; note: value at the top dose of about 77 µM; % is set by controls: 0 for no effect and ±100 for the full control effect
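qHTS, 1536-well: enzyme/substrate mix, compound by pin tool, 5 microM ATP final; RT 60 min; ADP-Glo reagents 1 (45 min) then 2 (30 min); luminescence.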
POLB inh – blocks human DNA polymerase beta activity; Pol beta primer extension/strand displacement, fluorescence kinetic; Potency, µM (series often up to 114 µM), inactives show top-dose activity change, negative = inhibition, most hits filed as inhibitors; 340,000 tested, 1.3% active; AID 485314; note: potency is the fitted concentration of half-maximal effect; % is set by controls: 0 for no effect and ±100 for the full control effect
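10 nM enzyme + cpd, 15 min RT; start with substrate 50 nM final; read 0 min and after 10 min RT. Corrected, normalized data; 4-parameter Hill curve fit.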
Pol iota inh – inhibitors of human DNA polymerase iota; Q9UNA4; Pol iota fluorescent replication assay, 10 min; Potency, µM (titrated, usually from 115 µM), inactives show at the top dose activity, negative = inhibition, most hits filed as inhibitors; 390,000 tested, 1% active; AID 588590; note: potency is the fitted concentration of half-maximal effect
Target sequence (Q9UNA4 whole entry, looked up): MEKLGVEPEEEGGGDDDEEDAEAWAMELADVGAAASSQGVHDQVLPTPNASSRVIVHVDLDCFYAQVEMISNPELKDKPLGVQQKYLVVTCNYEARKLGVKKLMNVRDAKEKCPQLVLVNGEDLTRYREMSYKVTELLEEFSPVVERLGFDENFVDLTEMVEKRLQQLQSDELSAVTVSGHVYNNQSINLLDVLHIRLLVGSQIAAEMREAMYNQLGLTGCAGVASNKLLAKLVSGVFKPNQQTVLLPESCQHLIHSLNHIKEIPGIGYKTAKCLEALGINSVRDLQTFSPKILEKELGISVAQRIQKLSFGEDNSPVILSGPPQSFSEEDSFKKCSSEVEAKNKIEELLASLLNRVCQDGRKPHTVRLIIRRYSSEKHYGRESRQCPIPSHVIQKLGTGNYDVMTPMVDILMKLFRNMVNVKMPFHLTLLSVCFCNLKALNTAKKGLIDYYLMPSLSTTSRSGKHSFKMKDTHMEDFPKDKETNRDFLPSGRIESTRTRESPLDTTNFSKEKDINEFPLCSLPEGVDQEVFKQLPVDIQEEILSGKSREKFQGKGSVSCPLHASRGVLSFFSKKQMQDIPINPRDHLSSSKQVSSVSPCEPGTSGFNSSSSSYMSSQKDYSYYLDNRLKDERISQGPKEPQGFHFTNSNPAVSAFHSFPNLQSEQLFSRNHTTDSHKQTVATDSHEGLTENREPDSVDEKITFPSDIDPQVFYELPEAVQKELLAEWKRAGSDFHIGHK
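Pol iota at 10 nM preincubated 15 min with compounds at room temperature; reaction started with fluorescent substrate, 50 nM final. Fluorescence read kinetically at 0 and 10 min; buffer-only wells as negative control.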
POLH inh – inhibitors of human DNA polymerase eta. Q9Y253. recombinant Pol eta, fluorescent DNA replication assay. Potency, µM (titrated, usually from 114 µM), for inactives: at the top dose activity change, negative = inhibition, actives largely listed as inhibitors. 390,000 tested, 1.2% active; note: potency is the fitted concentration of half-maximal effect; % is set by controls: 0 for no effect and ±100 for the full control effect
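Pol eta (10 nM) was preincubated with compounds for 15 min at room temperature, after which fluorescent replication substrate (50 nM final) was added to start the reaction. Fluorescence was read kinetically at 0 and 10 min.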
POLK inh – inhibitors of human DNA polymerase kappa | Q9UBT6 | purified Pol kappa, fluorescent DNA synthesis assay, 10 min | Potency, µM (series often up to 107 µM), inactives show top-dose activity, negative = inhibition, actives largely listed as inhibitors | 400,000 tested, 0.53% active | AID 588579; note: potency is the fitted concentration of half-maximal effect; % is set by controls: 0 for no effect and ±100 for the full control effect
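50 nM final substrate added after 15 min RT preincubation of 10 nM Pol kappa with compound; fluorescence read at 0 and 10 min.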
WRN helicase inh – inhibitors of human WRN helicase | WRN helicase unwinding, fluorescent forked duplex, kinetic | 360,000 tested, 0.46% active | Potency, µM (doses to about 114 µM), inactives show at the highest dose activity change, negative = inhibition, actives largely listed as inhibitors | Q14191 | AID 651768; note: potency is the fitted concentration of half-maximal effect; % is set by controls: 0 for no effect and ±100 for the full control effect; nearly all actives have a fitted effect of over 55% in size
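Primary qHTS, 1536-well format. 20 nM WRN + compound, 15 min RT; start with 100 nM forked fluorophore/quencher duplex, 2 mM ATP (final); kinetic read ex 525/em 598 nm.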
An asterisk follows results filed as active; ? = inconclusive; . = no result shown; [ ] = another dose, or the depositor's remark. Unless noted, calls come from the whole dose curve; as a rule, active = well fitted curve in the direction sought with a large enough effect; inconclusive = small, poorly fitted or top-dose-only effect, or another doubt; inactive = no such curve, though single readings can be large; an effect the other way counts as inactive or inconclusive.

SMILES	PI5P4Ka inh	POLB inh	Pol iota inh	POLH inh	POLK inh	WRN helicase inh
Cc1cc(C)cc(NC(=O)CSCn2nnc3c(=O)[nH]c(Cc4ccc(F)cc4)nc32)c1	.	39.8µM*	79.4µM*	?	79.4µM*	.
CC(NS(=O)(=O)c1ccccc1)C(=O)NCc1ccco1 (stereo unspecified)	.	?	39.8µM*	?	?	-10.3%[11.6 µM]
O=C1C(=Cc2cn(-c3ccccc3)nc2-c2ccc(OCc3ccccc3F)cc2)SC(=S)N1CCS(=O)(=O)O	-78.8*	.	.	.	.	31.6µM*
COc1cc(CNC(C)c2ccccc2)cc(Br)c1OCc1ccccc1 (stereo unspecified)	15.0	1.5%	18.3%	-9.1%	-4.9%	-2.1%
Cc1ccc(-c2nn3c(C)nnc3s2)cc1NC(=O)c1ccc(Br)o1	-4.3	-1.5%	-22.0%	-6.0%	12.3%	-0.5%
O=C(O)c1cc(N(Cc2ccccc2O)Cc2cc(O)ccc2O)ccc1O	.	.	.	.	11.2µM*	.
O=C(NCc1ccc(Cl)nc1)c1ccc2nc([C@@H]3O[C@H](CO)[C@H](O)[C@H](O)[C@H]3O)[nH]c2c1	-0.4	.	.	.	.	-6.0%
CCOC(=O)c1c(NC(=O)c2cc(OCC)c(OCC)c(OCC)c2)sc2c1CCCCC2	.	-16.7%	1.0%	-15.9%	1.4%	.
CC1CCCN(S(=O)(=O)c2cc(C(=O)NCc3ccco3)ccc2Cl)C1 (stereo unspecified)	-18.7	.	11.6%	-19.6%	-6.8%	-6.1%
O=c1c2cc(N3CCOCC3)ccc2[nH]c(=S)n1Cc1cccc(Cl)c1	.	8.1%	-6.3%	-7.0%	5.9%	-15.5%
Cn1c2cc(C#N)sc2c2cnn(Cc3ccc(F)cc3)c(=O)c21	.	.	-49.1%	-12.0%	-1.5%	.
Cc1cccc(NC(=O)CNC(=O)Cn2ncc(Cl)c(Cl)c2=O)c1C	?	.	15.8µM*	3.98µM*	?	?
COc1ccc2c(c1)CCN1C2CCN2C(=O)CCC21 (stereo unspecified)	-0.1	4.5%	23.6%	-4.2%	-2.4%	9.0%
Cn1c(-c2cccc3ccccc23)n[nH]c1=S	4.7	20.1%	34.3%	-5.2%	6.3%	5.6%
COc1ccc(C2COc3cc(O)ccc3C2)c(OC)c1O (stereo unspecified)	-5.5	.	79.4µM*	-0.5%	8.7%	3.8%
COc1cc(NC(=O)C2Cc3ccccc3CN2S(C)(=O)=O)cc(OC)c1 (stereo unspecified)	-2.1	1.7%	64.8%	-2.0%	-12.5%	7.9%
COc1cc2c(NC3CCN(C)CC3)nc(N3CCCN(C)CC3)nc2cc1OCCN(C)C	.	.	?	.	-7.2%	.
CC(C)c1ccc(Cn2cnc3c(cnn3C(C)(C)C)c2=O)cc1	.	.	-6.9%	.	0.1%	.
Cc1ccc(-c2cc(C(=O)N/N=C/c3ccc(Cl)cc3)n[nH]2)o1	-14.4	25.1µM*	?	?	-4.2%	-28.2%
CCCCC(=O)Nc1cc(C)c(O)c(-c2nc3ncccc3o2)c1	.	8.9%	12.8%	-13.2%	3.3%	.
Cc1ccnc(NS(=O)(=O)c2ccc(CC(C)C)cc2)c1	.	100µM*	-22.5%	0.6%	-3.1%	5.6%
Cc1ccccc1-c1cc2nc(NCCc3ccncc3)n(C)c(=O)c2s1	28.6	.	.	.	.	-3.8%
N#Cc1c(NCCN)nc(-c2ccco2)c2c1CCCC2	-2.5	56.2µM*	-3.6%	-13.7%	-9.5%	6.0%
O=C1OCC2OC(O)C(O)C(O)C2OC(=O)c2cc(O)c(O)c(O)c2-c2c(O)c(O)c3oc(=O)c4c(c(O)c(O)c5oc(=O)c2c3c54)-c2c1cc(O)c(O)c2O (stereo unspecified)	.	0.159µM*	.	.	.	.
O=C(Cn1cnc([N+](=O)[O-])n1)c1ccc(O)c(O)c1	-4.2	?	7.08µM*	?	?	-17.8%
SMILES	PI5P4Ka inh	POLB inh	Pol iota inh	POLH inh	POLK inh	WRN helicase inh
c1ccc(-c2nnsc2-c2ccccc2)cc1	-59.8*	-1.7%	26.5%	-9.1%	-5.8%	-6.1%
Cc1cccc(C)c1NC(=O)c1oc2ccc3c(c2c1C)C(=O)CC(C)(C)O3	.	32.0%	11.2%	-5.1%	-3.8%	.
O=C1C2CC=CCC2C(=O)N1Cc1ccccc1 (stereo unspecified)	.	1.3%	-0.8%	-4.0%	-6.8%	-9.7%[57.1 µM]
CCc1nnc(NC(=O)CSc2nccn2Cc2ccc(F)cc2)s1	.	-24.1%	17.2%	-8.7%	2.2%[60.1 µM]	.
CC(C)(C)c1nnc2sc(SC/C(O)=C(\C#N)c3nc4ccccc4[nH]3)nn2c1=O	?	-20.9%	-25.6%	20µM*	-16.6%	?
Cc1cccc(C)c1NC(=O)CS(=O)CC(=O)Nc1ccc(N2CCOCC2)cc1 (stereo unspecified)	-3.6	0.8%	14.9%	8.8%	-0.9%	-1.9%
Cc1ccc(-c2csc(NC(=O)c3c(C)noc3C)n2)cc1	5.9	.	-4.8%	-3.8%	-22.5%	-6.2%
CN1CCc2nc(SCC(=O)Nc3cccc(F)c3)c(C#N)c(-c3cccs3)c2C1	.	19.1%	34.3%	0.0%	0.1%	-19.3%
CC12CCC(=O)N1C(C(=O)Nc1nc(-c3cc(F)ccc3F)cs1)CS2 (stereo unspecified)	-1.4	.	38.8%	-1.0%	9.2%	-0.7%
COc1ccc(N(CC(=O)N/N=C/c2ccco2)S(=O)(=O)c2ccccc2)cc1	.	8.91µM*	?	89.1µM*	-22.1%	-30.2%
CC(C)NC(=O)COC(=O)/C=C/c1ccco1	1.7	39.8µM*	79.4µM*	?	-31.8%	-7.9%[57.1 µM]
C=C1c2c(Cl)ccc(O)c2C(O)=C2C(=O)[C@]3(O)C(O)=C(C(N)=O)C(=O)C(N(C)C)C3C(O)C12 (stereo partly specified)	.	.	.	.	1.58µM*	.
Cc1cc(C)cc(N2C(=O)C=CC2=O)c1	?	.	-0.7%	-5.7%	-11.7%	20µM*
COc1ccc(N2C(=O)C(Cl)=C(Oc3cccc(OC)c3)C2=O)cc1	-87.3*	3.0%	?	-12.1%	-0.3%	?
Cc1cc2nc(/C(C#N)=C\c3ccc(-c4ccccc4C(=O)O)o3)[nH]c2cc1C	-26.8	?	?	25.1µM*	?	-15.3%[11.6 µM]
Cc1ccc(NC(=O)c2cnn3c2NC(=C2CC2)C=C3C(F)F)cc1C	.	.	7.6%	.	-7.5%	.
O=C1C=C(Nc2ccccc2O)c2ccccc2C1=O	-17.3	9.7%	31.6µM*	25.1µM*	-9.3%	?
O=C(NC(=S)Nc1ccc(Cl)c(C(=O)O)c1)c1ccc(OCc2ccccc2)cc1	-24.0	-22.2%	37.6%	-14.6%	6.8%	-1.9%
CN1CCN(c2nc3c(=O)[nH]c(N)nc3n2C2OC(CO)C(O)C2O)CC1 (stereo unspecified)	.	.	15.4%	.	-7.8%	.
COc1ccc(Cl)cc1NC(=O)C1CCN(S(=O)(=O)c2ccc(F)cc2)CC1	.	16.6%	89.1µM*	-16.4%	-38.4%	.
